Measurements from the supplement of paper PMC10849652.
The full data set covers some 7,900 targets. This sample favours those with a hit. About 0.6% of all pairs of compound and target were hits. A number with no mark means an inactive call.

Legend:
Experiment in all cases: log2 fold change, soluble protein after heating vs DMSO (PISA); higher = thermal stabilisation; K562 cells, 10 uM, 30 min; active = over 0.2 and 3.5 SD of the protein, either way, in both replicates (recomputed)
[1] = compound: CON(C)C(=O)N1N=C(c2cc(F)ccc2F)S[C@@]1(CCCN)c1ccccc1 [filanesib]
Method in brief: (§1)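 Quantification of soluble protein used TMTpro 16plex LC-MS/MS, with channel sums equalised. Samples were the supernatant after 21,000xg for 90 min of pooled aliquots from K562 cells (2×10^6 cells/mL) treated with 10 μM compound for 30 min, heated for 3 min over 48°C-58°C, and extracted in PBS with 0.5% NP-40 at 4°C. Values, from duplicates, describe thermal stability against control samples on a log2 fold-change scale.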

[2] = compound: CO[C@H]1C[C@@H]2CC[C@@H](C)[C@@](O)(O2)C(=O)C(=O)N2CCCC[C@H]2C(=O)O[C@H]([C@H](C)C[C@@H]2CC[C@H](n3cnnn3)[C@H](OC)C2)CC(=O)[C@H](C)/C=C(\C)[C@@H](O)[C@@H](OC)C(=O)[C@H](C)C[C@H](C)/C=C/C=C/C=C/1C [zotarolimus]
Method in brief: as §1

[3] = compound: COc1cc(C(=O)O)ccc1NC(=O)[C@@H]1N[C@@H](CC(C)(C)C)[C@](C#N)(c2ccc(Cl)cc2F)[C@H]1c1cccc(Cl)c1F [idasanutlin]
Method in brief: as §1

[4] = compound: COc1cc(Nc2ncc3c(n2)-c2ccc(Cl)cc2C(c2c(F)cccc2OC)=NC3)ccc1C(=O)O [alisertib]
Method in brief: as §1

[5] = compound: COc1cc2nc(-c3cc(F)ccc3O)nc(N[C@@H]3CNC[C@H]3C(C)(C)O)c2cc1OC
Method in brief: as §1

[6] = compound: COc1cc2ncnc(Nc3ccc(F)c(Cl)c3)c2cc1OCCCN1CCOCC1 [gefitinib]
Method in brief: as §1

[7] = compound: COc1cccc2cc(-c3nc([C@H]4CC[C@H](C(=O)O)CC4)n4ncnc(N)c34)[nH]c12
Method in brief: as §1

[8] = compound: CS(=O)(=O)CCNCc1ccc(-c2ccc3ncnc(Nc4ccc(OCc5cccc(F)c5)c(Cl)c4)c3c2)o1 [lapatinib]
Method in brief: as §1

[9] = compound: CS(=O)(=O)N1CCN(Cc2cc3nc(-c4cccc5[nH]ncc45)nc(N4CCOCC4)c3s2)CC1 [pictilisib]
Method in brief: as §1

[10] = compound: CS(=O)(=O)c1ccc(-c2cnc(N)c(C(=O)Nc3ccccc3)n2)cc1
Method in brief: as §1

[11] = compound: C[C@@H](Oc1cc(-c2cnn(C3CCNCC3)c2)cnc1N)c1c(Cl)ccc(F)c1Cl [crizotinib]
Method in brief: as §1

[12] = compound: C[C@@H]1COCCN1C2=NC(=NC(=C2)C3(CC3)S(=O)(=O)C)C4=C5C=CNC5=CC=C4
Method in brief: as §1

[13] = compound: C[C@H](C1=CC=C(C=C1)C(=O)NC2=C3C=CNC3=NC=C2)N
Method in brief: as §1

[14] = compound: C[C@H](Nc1ncnc2nc[nH]c12)c1cc2cccc(Cl)c2c(=O)n1-c1ccccc1 [duvelisib]
Method in brief: as §1

[15] = compound: Cc1cc(Nc2cc(CN3CCOCC3)c3nc(C)c(Cc4ccc(Cl)cc4F)n3n2)n[nH]1 [gandotinib]
Method in brief: as §1

[16] = compound: Cc1cc(Nc2cc(N3CCN(C)CC3)nc(Sc3ccc(NC(=O)C4CC4)cc3)n2)n[nH]1 [tozasertib]
Method in brief: as §1

[17] = compound: Cc1cc(SCc2sc(-c3ccc(C(F)(F)F)cc3)nc2C)ccc1OCC(=O)O
Method in brief: as §1

[18] = compound: Cc1ccc(-n2nc(C(C)(C)C)cc2NC(=O)Nc2ccc(OCCN3CCOCC3)c3ccccc23)cc1 [doramapimod]
Method in brief: as §1

[19] = compound: Cc1ccc(C(=O)N(CCCN)[C@@H](c2nc3cc(Cl)ccc3c(=O)n2Cc2ccccc2)C(C)C)cc1 [ispinesib]
Method in brief: as §1

[20] = compound: COC1=CC=C(C=C1)CN2C=CC3=C2C=C(C=C3)C(=O)NO
Method in brief: as §1

UniProt O60725, sequence (O60725 whole entry, looked up): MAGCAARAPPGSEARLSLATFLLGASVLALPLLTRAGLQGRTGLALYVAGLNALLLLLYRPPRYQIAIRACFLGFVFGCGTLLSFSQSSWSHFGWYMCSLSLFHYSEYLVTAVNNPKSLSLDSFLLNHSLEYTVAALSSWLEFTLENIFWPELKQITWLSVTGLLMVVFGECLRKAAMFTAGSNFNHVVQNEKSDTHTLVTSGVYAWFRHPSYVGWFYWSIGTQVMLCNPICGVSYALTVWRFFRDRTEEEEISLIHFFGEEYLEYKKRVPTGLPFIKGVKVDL
UniProt Q13547, sequence (Q13547 whole entry, looked up): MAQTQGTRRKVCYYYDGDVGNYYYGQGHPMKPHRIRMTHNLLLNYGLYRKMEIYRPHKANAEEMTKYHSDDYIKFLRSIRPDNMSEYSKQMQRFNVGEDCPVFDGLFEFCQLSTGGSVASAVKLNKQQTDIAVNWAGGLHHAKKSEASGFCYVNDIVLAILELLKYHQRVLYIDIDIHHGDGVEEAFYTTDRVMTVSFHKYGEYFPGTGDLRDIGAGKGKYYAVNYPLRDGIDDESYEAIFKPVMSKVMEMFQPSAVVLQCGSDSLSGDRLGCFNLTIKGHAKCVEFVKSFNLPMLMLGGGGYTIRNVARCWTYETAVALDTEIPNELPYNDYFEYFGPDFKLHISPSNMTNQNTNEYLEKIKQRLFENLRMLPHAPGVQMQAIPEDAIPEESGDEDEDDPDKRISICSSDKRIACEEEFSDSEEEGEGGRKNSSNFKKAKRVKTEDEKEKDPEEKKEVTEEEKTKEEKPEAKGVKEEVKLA
UniProt P50213, sequence (P50213 whole entry, looked up): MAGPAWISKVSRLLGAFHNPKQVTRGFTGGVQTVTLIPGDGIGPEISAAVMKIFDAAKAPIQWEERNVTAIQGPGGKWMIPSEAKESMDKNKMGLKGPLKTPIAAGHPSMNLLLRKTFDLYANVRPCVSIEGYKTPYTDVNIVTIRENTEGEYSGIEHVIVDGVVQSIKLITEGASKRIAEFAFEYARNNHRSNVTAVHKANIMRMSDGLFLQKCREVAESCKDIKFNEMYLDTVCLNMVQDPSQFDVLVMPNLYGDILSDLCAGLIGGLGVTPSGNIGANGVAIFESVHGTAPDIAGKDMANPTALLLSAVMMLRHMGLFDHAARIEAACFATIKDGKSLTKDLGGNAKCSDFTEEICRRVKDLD
UniProt Q9H6D7, sequence (Q9H6D7 whole entry, looked up): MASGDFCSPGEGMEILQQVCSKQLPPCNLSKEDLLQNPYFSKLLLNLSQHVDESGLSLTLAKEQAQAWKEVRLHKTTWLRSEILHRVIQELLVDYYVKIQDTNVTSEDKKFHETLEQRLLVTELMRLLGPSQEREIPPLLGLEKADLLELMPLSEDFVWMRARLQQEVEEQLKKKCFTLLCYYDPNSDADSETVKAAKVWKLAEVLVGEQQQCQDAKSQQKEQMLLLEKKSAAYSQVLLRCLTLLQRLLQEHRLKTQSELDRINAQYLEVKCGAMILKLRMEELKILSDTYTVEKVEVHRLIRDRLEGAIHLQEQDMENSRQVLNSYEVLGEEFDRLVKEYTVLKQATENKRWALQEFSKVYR
UniProt Q04446, sequence (Q04446 whole entry, looked up): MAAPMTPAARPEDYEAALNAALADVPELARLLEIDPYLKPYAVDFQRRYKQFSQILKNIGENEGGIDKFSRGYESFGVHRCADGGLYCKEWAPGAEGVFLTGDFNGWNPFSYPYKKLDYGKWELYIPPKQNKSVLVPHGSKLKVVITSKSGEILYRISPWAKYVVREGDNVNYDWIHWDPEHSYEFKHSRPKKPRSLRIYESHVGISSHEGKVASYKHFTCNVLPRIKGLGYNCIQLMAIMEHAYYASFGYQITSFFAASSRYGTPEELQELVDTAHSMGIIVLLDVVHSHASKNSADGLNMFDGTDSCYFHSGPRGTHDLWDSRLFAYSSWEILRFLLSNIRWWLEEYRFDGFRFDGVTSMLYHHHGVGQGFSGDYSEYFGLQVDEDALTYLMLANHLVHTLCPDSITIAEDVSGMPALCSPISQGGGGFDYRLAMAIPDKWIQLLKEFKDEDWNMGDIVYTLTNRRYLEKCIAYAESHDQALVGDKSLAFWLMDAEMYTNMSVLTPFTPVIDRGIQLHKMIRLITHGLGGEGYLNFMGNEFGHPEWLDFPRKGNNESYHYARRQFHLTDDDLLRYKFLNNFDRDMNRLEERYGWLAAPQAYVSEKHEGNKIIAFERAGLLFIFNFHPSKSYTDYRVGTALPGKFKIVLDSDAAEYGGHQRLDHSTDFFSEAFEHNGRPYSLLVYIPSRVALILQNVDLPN
UniProt Q9Y248, sequence (Q9Y248 whole entry, looked up): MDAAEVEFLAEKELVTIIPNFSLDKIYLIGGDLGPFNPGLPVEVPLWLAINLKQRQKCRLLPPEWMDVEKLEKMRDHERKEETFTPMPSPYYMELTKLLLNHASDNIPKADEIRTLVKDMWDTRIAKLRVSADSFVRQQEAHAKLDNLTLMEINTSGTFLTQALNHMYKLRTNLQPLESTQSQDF
UniProt P21695, sequence (P21695 whole entry, looked up): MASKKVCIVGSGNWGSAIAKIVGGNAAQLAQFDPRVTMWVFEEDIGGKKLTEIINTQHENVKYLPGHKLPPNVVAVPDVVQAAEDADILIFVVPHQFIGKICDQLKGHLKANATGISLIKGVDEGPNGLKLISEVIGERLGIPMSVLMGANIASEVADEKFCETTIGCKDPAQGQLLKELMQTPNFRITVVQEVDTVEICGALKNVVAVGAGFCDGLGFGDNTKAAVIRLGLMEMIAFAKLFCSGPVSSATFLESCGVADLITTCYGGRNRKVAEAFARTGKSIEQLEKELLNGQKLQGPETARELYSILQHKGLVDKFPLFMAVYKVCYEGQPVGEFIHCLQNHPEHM
UniProt Q8IVV7, sequence (Q8IVV7 whole entry, looked up): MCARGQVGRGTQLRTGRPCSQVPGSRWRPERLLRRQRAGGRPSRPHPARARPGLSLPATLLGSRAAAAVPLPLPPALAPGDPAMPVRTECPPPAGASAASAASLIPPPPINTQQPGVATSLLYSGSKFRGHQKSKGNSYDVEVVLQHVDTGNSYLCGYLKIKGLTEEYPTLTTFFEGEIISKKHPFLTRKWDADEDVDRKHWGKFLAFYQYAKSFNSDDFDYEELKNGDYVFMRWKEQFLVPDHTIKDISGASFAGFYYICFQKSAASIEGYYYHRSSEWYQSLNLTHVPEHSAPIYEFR
UniProt Q969S8, sequence (Q969S8 whole entry, looked up): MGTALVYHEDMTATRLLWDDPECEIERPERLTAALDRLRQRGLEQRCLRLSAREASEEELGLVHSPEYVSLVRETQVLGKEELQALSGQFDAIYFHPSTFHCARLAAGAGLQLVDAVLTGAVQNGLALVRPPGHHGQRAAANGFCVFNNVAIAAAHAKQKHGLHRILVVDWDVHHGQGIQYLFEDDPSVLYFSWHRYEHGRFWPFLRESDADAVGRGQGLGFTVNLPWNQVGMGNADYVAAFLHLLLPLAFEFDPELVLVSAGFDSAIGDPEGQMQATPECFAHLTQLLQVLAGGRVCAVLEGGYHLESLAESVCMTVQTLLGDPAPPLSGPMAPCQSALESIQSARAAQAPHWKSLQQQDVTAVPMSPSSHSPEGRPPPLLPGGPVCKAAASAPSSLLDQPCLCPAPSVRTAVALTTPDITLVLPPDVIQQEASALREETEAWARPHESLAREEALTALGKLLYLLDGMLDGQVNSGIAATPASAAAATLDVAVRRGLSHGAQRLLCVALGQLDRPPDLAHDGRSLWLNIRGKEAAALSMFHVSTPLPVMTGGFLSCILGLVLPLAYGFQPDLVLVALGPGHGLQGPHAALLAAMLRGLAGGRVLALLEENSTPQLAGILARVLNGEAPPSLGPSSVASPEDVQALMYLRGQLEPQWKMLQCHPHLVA
UniProt Q8IVP5, sequence (Q8IVP5 whole entry, looked up): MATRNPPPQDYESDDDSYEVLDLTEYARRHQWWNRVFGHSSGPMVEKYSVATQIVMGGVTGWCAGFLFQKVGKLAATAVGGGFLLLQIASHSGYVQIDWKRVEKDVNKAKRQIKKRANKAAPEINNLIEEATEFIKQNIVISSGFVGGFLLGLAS

| Target | log2 fold change [1] | log2 fold change [2] | log2 fold change [3] | log2 fold change [4] | log2 fold change [5] | log2 fold change [6] | log2 fold change [7] | log2 fold change [8] | log2 fold change [9] | log2 fold change [10] | log2 fold change [11] | log2 fold change [12] | log2 fold change [13] | log2 fold change [14] | log2 fold change [15] | log2 fold change [16] | log2 fold change [17] | log2 fold change [18] | log2 fold change [19] | log2 fold change [20] |
| --- | --- | --- | --- | --- | --- | --- | --- | --- | --- | --- | --- | --- | --- | --- | --- | --- | --- | --- | --- | --- |
| HDAC1 (UniProt Q13547) | 0.059 | -0.019 | -0.023 | 0.031 | 0 | 0.025 | 0.024 | 0.141 | 0.06 | 0.011 | 0.084 | 0.001 | 0.115 | 0.045 | -0.02 | -0.033 | 0.06 | -0.018 | 0.038 | – |
| ICMT (UniProt O60725) | -0.189 | – | -0.029 | -0.046 | -0.112 | 0.154 | 0.085 | 0.206 | – | 0.099 | 0.074 | 0.331 | – | 0.078 | – | -0.518 | -0.107 | 0.01 | -0.42 | -0.083 |
| GPD1 (UniProt P21695) | -0.083 | 0.022 | -0.289 | 0.077 | -0.051 | 0.368 | 0.111 | 0.015 | 0.203 | -0.036 | – | 0.034 | -0.482 | 0.124 | 0.094 | -0.072 | -0.034 | – | 0.046 | – |
| FMR1 (UniProt Q06787) | 0.219 | 0.005 | – | -0.023 | 0.286 | – | 0.322 | -0.027 | 0.036 | -0.067 | 0.151 | – | 0.199 | – | 0.045 | – | – | -0.065 | -0.022 | -0.3 |
| GINS2 (UniProt Q9Y248) | -0.021 | 0.29 | – | -0.069 | 0.025 | 0.035 | -0.089 | -0.026 | -0.119 | -0.066 | -0.036 | -0.046 | -0.15 | 0.164 | 0.004 | 0.145 | 0.247 | 0.026 | 0.167 | 0.057 |
| IDH3A isoform 2 (UniProt P50213) | – | -0.056 | -0.246 | – | – | 0.029 | – | – | – | – | -0.206 | – | -0.016 | – | – | -0.141 | – | 0.051 | – | 0.32 |
| HDAC10 (UniProt Q969S8) | – | -0.022 | -0.157 | -0.264 | 0.049 | 0.168 | 0.065 | 0.044 | 0.084 | – | – | – | -0.045 | 0.04 | 0.008 | -0.113 | 0.042 | – | 0.065 | – |
| FUNDC1 (UniProt Q8IVP5) | -0.193 | – | – | 0.011 | -0.138 | – | 0.172 | 0.101 | – | 0.046 | – | – | – | – | – | – | – | – | – | – |
| HAUS4 (UniProt Q9H6D7) | 0.245 | 0.05 | 0.126 | -0.103 | 0.024 | -0.086 | 0.323 | -0.038 | -0.162 | 0.068 | – | 0.024 | 0.139 | -0.303 | 0.015 | 0.041 | -0.195 | – | -0.259 | – |
| GBE1 (UniProt Q04446) | – | 0.045 | 0.002 | 0.019 | -0.168 | – | -0.102 | -0.022 | – | – | -0.565 (active) | -0.054 | 0.193 | -0.026 | – | -0.001 | 0.094 | -0.02 | -0.286 | 0.048 |
| GID4 (UniProt Q8IVV7) | -0.089 | 0.013 | -0.023 | -0.074 | 0.097 | -0.067 | 0.01 | -0.14 | 0.024 | 0 | – | 0.054 | -0.006 | 0.009 | 0.034 | 0.052 | 0.032 | – | 0.044 | – |
